Among all 53,000 sequences or so, about 3,700 (7%) were called active. Many of the other results were omitted from the sample, so actives are more common in it than they were. Values without a mark were called inactive.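 How the source made its calls: active means gene knockdowns whose robust z-score for IL-1 alpha signal is at least 2 or at most -2, so actives lie on both sides; inactive means the rest.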
Test: Components of the Cytosolic LPS Sensing Pathway: Gene Identification via Genome-wide siRNA Screen;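 further: robust z of the log signal after scaling to non-targeting control siRNA wells of the plate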
Details: RAW264.7 macrophages, IL-1a HTRF, actives lie on both sides, screened at 100 nM (by protocol), cells primed 5 h with Pam3CSK4 first
Summary of the method: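 Cells (RAW264.7, 1×10^4 per well) were transfected with siRNA at 100 nM and cultured 48h at 37 degrees C. Pam3CSK4 was added for 5 hours; LipidA transfection followed for 24 hour. IL-1a was then measured by HTRF.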
Work on GGUCAGGUAGGGAUAUACATT against Dele1 yielded a z-score of -1.59. For GCAUGCUUUCUGAAUACAATT against Cdk8, the z-score was 2.17 (active). For “GGGCAACUAUCUUCAAAAATT against Nxnl2”, the z-score was 0.328. Work on GGCCAAAAGUAUGAAAGUATT against Tspan1 yielded a z-score of 0.45. GAAUCCGAGAUACGAGCCUTT against H2-D4 showed a z-score of 0.0829. With GGAGCUGAUAAGAAAACUATT against Gbp2 the z-score was 0.486. GGCAGAGCUUGGAGUAUCUTT against Gtpbp4 showed a z-score of 1.31. For GGAGAUCGAUGGAGACUUCTT against Sftpa1, the z-score was -0.773. In the case of GAGACAAUUGUAACAUUCUTT against Olfr176, the z-score is reported as 1.2. For GGCAAAGAGUGGUAAGAGUTT against Olfr1166, the z-score was -2.72 (active). With GGAACAACUCCUGUUCCCATT against Obscn the z-score was 1.85. With GGAAGUCUGUCCAAAGCAUTT against Olfr190 the z-score was 0.248. CCUGUACAUUGUGUAAUGUTT against Pcdh8 showed a z-score of 0.0925. In the case of GCCUGAUUCAGAGUAUAAATT against Col14a1, the z-score is reported as -1.24. For CCGUCAUCACUGAUCAGUUTT against Olfr684, the z-score was 2.7 (active). GGACCUGCCAAAAGUUGUGTT against Uqcrc1 gave a z-score of -1.16. In the case of GGAUUACAGGCAUUUGGUUTT against Hmgn1, the z-score is reported as 3.01 (active). For GCCGUUUCGUGUGGUAUUUTT against Tm4sf1, the z-score was -2.64 (active). GCUCCUCUCCAAGGUCAUUTT against Olfr96 showed a z-score of 0.652. With GGAAAUGAAGACAUACCUGTT against Olfr175 the z-score was 0.741. For GGAGUAUAUCUCGUUUAUATT against Ube2e2, the z-score was -0.221. For GGAUGCAGAAGCAACUUAATT against AA986860, the z-score was 1.91. With CCCAUCAAUAUCAUAUCCATT against Car7 the z-score was -2.34 (active). Work on GGACGAUAGGACCCAAAGGTT against Sh3tc1 yielded a z-score of 0.668. Sequence GGGAUUGGUUAUUUUACAUTT against Trmt12 has a z-score of -0.578. For GGCUGUCAUCCAAGAACUUTT against Mtcp1, the z-score was 0.176. For GGCUAAGACCAAAACUUUATT against Cyp4f13, the z-score was 0.772. In the case of GGCAGGUUUAACUUUAAUGTT against Cacna1e, the z-score is reported as 3.59 (active). In the case of UCUGUGGACCAGGAUUUGGTT against Pcsk1n, the z-score is reported as -2.8 (active). GGAUUUAACCCUGAGAUACTT against Grpel2 gave a z-score of 0.621. Work on CCCAGCAACUACUGGAAACTT against Tas2r139 yielded a z-score of -0.293. In the case of “GGAGUUCCAGCAGCUCUAUTT against Vsnl1”, the z-score is reported as 0.741. Work on GCUCAGUGGACAUGCUCUATT against Hpse yielded a z-score of -0.502. For GCUGAUAAACCACUUGUGATT against Olfr1287, the z-score was -0.804. Sequence GGUAGAAGAGAACUGGACATT against Oas1a has a z-score of 0.228. For GCACGUGAACACAAACCCGTT against Nup50, the z-score was -1.13. GCAUAUGGACUUUCUGUCATT against Iws1 showed a z-score of -0.157. Sequence GCAUUGGAACCAUGUGCUGTT against Prss46 has a z-score of -1.59. With GGCUGAACAAGAGAAACCATT against Ppdpf the z-score was -2.49 (active). With GGAAAUCACGACCAUGGCGTT against Gtf2b the z-score was 0.0198. Sequence GGUUUACAAGAGUUACAGUTT against Brpf1 has a z-score of 0.493. With GGAAGGAUUCUGGAAACAGTT against 2210409E12Rik the z-score was -2.1 (active). For “GGAGAAAUUCCCUUGCCACTT against Kbtbd12”, the z-score was -0.0157. GGAGCUACUGUACCUUGCUTT against Ncapg2 showed a z-score of -1.29. Work on CCUCUCCAGUGUCGACAUUTT against Olfr51 yielded a z-score of 0.347. Sequence GGAGGAGCUGGAGAAAACATT against Psd4 has a z-score of -0.43. With “GGAGCAGUGCAUUGAGACCTT against Adcy6” the z-score was 2.34 (active). CCAAUCCUCAACCUUGAAUTT against Ddx19a gave a z-score of 0.0508. For GGACAUUUCUAUGUCUUUGTT against Cpt2, the z-score was 3.35 (active). In the case of GCAAUUAGUAUCUAUUACCTT against Txndc17, the z-score is reported as -0.448. GGAGAACUUCAACAAUGUCTT against Tesc gave a z-score of 0.46. For GGGAAGUUGUCCUUGAAGATT against Cd36, the z-score was -0.037. GCAACAAAUUUGAAUCAGATT against Chic2 showed a z-score of -0.185. Work on CCAAAUGACUUUGGUCCUATT against Vax2 yielded a z-score of 0.576. For CGUGAAGAUUCUUAAGGCGTT against Ppil1, the z-score was 0.716. For GGUUAGGUUGAUGAAUAAGTT against Eif4ebp2, the z-score was 2.46 (active). In the case of GCCAUACAUAAACUACAAUTT against Gulo, the z-score is reported as -0.175. For GGACCUGUCCAUCUUCAUCTT against Scn1b, the z-score was 3.87 (active). CCUGUAAGGUCUCUAGCAUTT against Exosc1 showed a z-score of 1.53. GCCUUUGUGUUACAAUAUGTT against Fermt2 gave a z-score of 0.487. In the case of GGCAAUAACUGCUUUAUCUTT against Olfr509, the z-score is reported as -0.68. In the case of CGAGUGCUUCUCUUGACAUTT against Mrpl22, the z-score is reported as -0.43. GGUUCCACUCAACUGAAGATT against Actl7b showed a z-score of -0.123. For CGCAGAUAAUAUCUUUGUCTT against Olfr461, the z-score was 0.389. In the case of GGAAUGGAACACAAAUAGCTT against Kdelr2, the z-score is reported as 0.191. CGGUUCUUUUACCAAGAUCTT against Jak3 gave a z-score of -0.781. In the case of GGACAUAUAGCUGAUUUCUTT against Ctdsp2, the z-score is reported as 1.97. For GCUAGAUUUGAUGGUUCAGTT against Cacng5, the z-score was -1.62.

— PubChem BioAssay AID1508600 (Functional Genomics Laboratory (NCATS/FGL), 2020)
